High-throughput results (PubChem)
Hits are enriched below; roughly 3.8% of the tested compounds scored in any of these assays.
ATXN2 expr inh: reduces ATXN2 reporter expression in HEK-293 cells. Potency, µM (titrated, usually from 57 µM), inactives show at the top dose activity change, negative = inhibition, hits mostly inhibitors. HEK-293 ATXN2-luciferase reporter, luminescence, 24 h. 360,000 tested, 0.72% active; also: % is scaled to controls: 0 for no effect and ±100 for the full control effect; nearly all actives have a fitted effect of over 55% in size
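qHTS (up to 57 uM final) was run with 24 h compound exposure of reporter cells at 37 °C. Each well was multiplexed: SteadyGlo luminescence measured ATXN2-luciferase expression after a fluorogenic Gly-Phe-AFC viability readout (25 uM final).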
ATXN viability: cell viability loss in ATXN counter-screen; S2 cells (HEK-293 line with an ATXN2-luciferase reporter) viability, CellTiter-Fluor protease fluorescence, 24 h; Potency, µM (titrated, usually from 56.7 µM), most hits filed as cytotoxic; AID 651635; 400,000 tested, 0.49% active; also: nearly all actives have a fitted effect of over 40% in size
TGFb SMAD3 inh: blocks TGF-b signaling; HepG2 CAGA-GFP TGF-b/SMAD3 reporter, GFP fluorescence, 18 h; TGF-beta stimulated, 500 pg/mL final; Potency, µM (titrated, usually from 46.1 µM), for the others: at the highest dose activity, negative = inhibition, hits mostly inhibitors; 410,000 tested, 1.2% active; also: % is scaled to controls: 0 for no effect and ±100 for the full control effect; nearly all actives have a fitted effect of over 65% in size
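HEPG2 CAGA-GFP, 1000 cells/well; 2 h settle, 37 C; cpd via pin tool; TGF-b 500 pg/mL final; 18 h, 37 C; GFP imaging ex488/em500-530; %Activity normalised to -TGF-b and +DMSO controls; CRC fit, curve class.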
HepG2 tox: HepG2 cytotoxicity, counter-screen for TGF-b inhibitors. Potency, µM (doses to about 46.1 µM), inactives show at the highest dose activity change, negative = cytotoxicity, usual class: cytotoxic. HepG2 CAGA-GFP viability, ATP luminescence, 18 h. 410,000 tested, 0.76% active
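HepG2 CAGA-GFP cells (1000/well, DMEM with 1% FBS) received compound, then TGF-beta at 500 pg/mL final, and were incubated 18 hours at 37 degrees C. Viability was read by CellTiter-Glo luminescence. Media-only wells were set as complete cell-killing and DMSO as no toxicity.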
Nrf2 block: blocks Nrf2 signaling | Potency, µM (series often up to 46 µM), without a hit: top-dose activity change, negative = inhibition, most hits filed as inhibitors | 360,000 tested, 2.1% active | A549 ARE-Fluc reporter, luciferase luminescence, 18-24 h; also: % is scaled to controls: 0 for no effect and ±100 for the full control effect; nearly all actives have a fitted effect of over 60% in size
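Reporter: ARE-Fluc in A549. Exposure: 18-24 h, 37 °C, 5% CO2, 5% FBS OPTI-MEM. Readouts: fluorescent cytotoxicity (CellTiter-Fluor), then luminescent Nrf2 signal after BugLite.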
A549 viability: counter-screen for Nrf2 inhibitors: cytotoxicity in A549 cells; A549 ARE-Fluc cells, CellTiter-Fluor viability, 18-24 h; Potency, µM (series often up to 46 µM), for the others: top-dose activity change, negative = cytotoxicity, actives largely listed as inhibitors; 390,000 tested, 0.16% active; also: % is scaled to controls: 0 for no effect and ±100 for the full control effect
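Cytotoxicity counterscreen: CellTiter-Fluor fluorescence was measured in A549 ARE_Fluc cells after 18-24 h of compound exposure in a concentration series. The subsequent BugLite luminescent read reports ARE-luciferase activity.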
An asterisk follows results filed as active; i = inactive; ? = inconclusive; · = no result given; ! = not active in a repeat; [ ] = another dose, or the depositor's remark. Calls follow the shape of the dose curve; as a rule, active = well fitted curve in the direction sought with a large enough effect; inconclusive = small, poorly fitted or top-dose-only effect, or another doubt; inactive = no such curve, though single readings can be large; an effect the other way counts as inactive or inconclusive. Potency is read from the fitted curve at half-maximal effect.

SMILES | ATXN2 expr inh | ATXN viability | TGFb SMAD3 inh | HepG2 tox | Nrf2 block | A549 viability
Cc1ccc(S(=O)(=O)Nc2cc(Cl)c(O)c3ncccc23)cc1 | 11µM* | i | 6.3µM* | 2.8µM* | 21µM* | -23%
CC(=O)Nc1ccc(C(=O)Nc2ccc(S(=O)(=O)NCC3CCCO3)cc2)cc1 (stereo not drawn) | 3% | i | 26% | -12% | 1% | 3%
Cc1cccc(N2CCN(S(=O)(=O)c3ccc(-c4ccc(=O)[nH]n4)o3)CC2)c1C | ? | ? | ? | -26% | 13µM* | ?
COc1cc(C(=O)/C=C/c2cccnc2)c([N+](=O)[O-])cc1OC | 13µM* | 14µM* | ? | -93% | 18µM* | ?
CS(=O)(=O)N1CCC(C(=O)N2CCN(C(c3ccccc3)c3ccccc3)CC2)CC1 | · | i | 2% | 4% | 6% | 1%
Cc1cccc(-n2ncc3c(NCc4cccnc4)ncnc32)c1 | 46% | i | 1% | -4% | ? | -9%
N#CCC(=O)Nc1ccc(C(=O)OCC(=O)N2CCN(C(=O)c3ccco3)CC2)cc1 | 8% | i | -2% | -10% | -6% | -13%
COc1ccc(Cl)cc1NC(=O)c1cc(S(=O)(=O)N2CCCC2)cn1C | -10% | i | -6% | -44% | ? | -1%
S=c1[nH]nc(-c2cccs2)n1/N=C/c1cn(-c2ccccc2)nc1-c1cccs1 | 69% | i | 18µM* | -27% | 12% | -14%
O=C(Nc1nnc(S(=O)(=O)N2CCCCC2)s1)c1cccc(Br)c1 | 2% | ? | -13% | -26% | 26µM* | -8%
O=C(Cc1ccccc1)N1CCNCC1 | 6% | i | -3% | 1% | 6% | -5%
CN(C)c1nc(Cc2ccc(NC(=O)c3ccc4ccccc4c3)cc2)nc(Cl)c1CC(=O)O | -1% | · | · | · | · | ·
O=C(NC1CCCCCC1)c1ccc(-n2cnnc2)cc1 | 12% | i | -2% | -1% | ? | 3%
CCOC(=O)CCN(C(=S)Nc1ccccc1)C1CCCCC1 | 1% | i | -6% | 8% | -3% | 1%
CCCN(CC(=O)Nc1ccccc1C)C(=O)Cc1c(C)nc2ccccc2c1C | 4% | i | -4% | 0% | -18% | -18%
CC(C)Cc1nnc(NC(=O)CCS(=O)(=O)c2ccc(Cl)cc2)s1 | 3% | i | -21% | -2% | 24% | -10%
CNc1nnc(Sc2ncccc2[N+](=O)[O-])s1 | 37% | i | -5% | 13% | ? | -9%
CCOc1ccc(CC(=O)Nc2nnc3n2CCS3)cc1 | 6% | i | 10% | -7% | · | 6%
Nc1nc2ccccc2n1/N=C/c1ccc([N+](=O)[O-])s1 | ? | i | ? | -41% | 15µM* | ?
COc1ccccc1N=Nc1ccc(O)c2ncccc12 | · | 16µM* | ? | -10% | -26% | -15%
CCOC(=O)/C(=C/C=C/c1ccccc1)NC(=O)c1ccccc1 | -17%[11.3 µM] | i | -5% | 14% | -10% | -4%
C/C(=N\NC(=O)c1ccc(-c2ccccc2)cc1)C1C(=O)c2ccccc2C1=O | ? | ? | 13µM* | -89% | ? | ?
Cc1ccc(C(=O)OCC(=O)Nc2ccc3c(c2)OCO3)c(O)c1 | 5% | i | -1% | -1% | 3% | 1%
Cc1snc(S(=O)(=O)/C(C#N)=N\Nc2ccccc2)c1C#N | 0% | i | 2% | -18% | -13% | -10%
O=C(/C=C/c1ccc(Cl)cc1)Nc1ccc(CN2CCOCC2)cc1 | ? | i | 4% | -26% | 21µM* | ?
SMILES | ATXN2 expr inh | ATXN viability | TGFb SMAD3 inh | HepG2 tox | Nrf2 block | A549 viability
CCOC(=O)CCCC(=O)N1CCOCCOCCOCC1 | -2% | i | 0% | 8% | 3% | -5%
COc1cccc(C=C2SC(=S)NC2=O)c1 | 17% | i | 0% | -15% | 1% | ?
N#Cc1ccc(S(=O)(=O)N2CCC(C(=O)N3CCN(Cc4ccc5c(c4)OCO5)CC3)CC2)cc1 | -38% | i | ? | -23% | 18µM* | -8%
O=C(Nc1ccccc1)c1cn2ccccc2n1 | 11µM* | i | 2% | -44% | ? | 1%
CCCCN(CC)C(=O)CSc1nc2n[nH]c(C)c2c(=N)n1-c1cccc(OC)c1 | · | · | 4.5µM* | -30% | · | -19%
CN(C)CCNc1nc2sc3c(c2c(=O)n1-c1ccccc1)CCCCC3 | -25% | i | -18% | 14µM* | 12% | 1%
CCOC(=O)C1=C(N)Oc2ccc3ccccc3c2C1c1cccc(O)c1 (stereo not drawn) | ? | ? | 11µM* | -93% | 13% | 2%
COc1cc(OC)cc(C(=O)N2CCN(C(=O)c3ccc(-c4ccccc4)cc3)CC2)c1 | -9% | i | ? | -19% | -21% | -1%
CCCCN1C(=O)C(=O)NC[C@@H]1Cc1ccc(O)cc1 | -9% | i | · | · | · | ·
CCNC(=S)NNC(=O)c1cc(-c2cccc(OC)c2)nc2ccccc12 | 46% | i | -8% | -35% | 2% | 9%
Cc1ccnc(NC(=O)c2ccc(S(=O)(=O)N3CCCCC3)cc2)c1 | 12% | i | -2% | -12% | ? | -2%
COc1ccc(CC2=NN3C([C@@H](CCc4ccccc4)[C@@H](C)O)=NC(C)C3C(=O)N2)cc1OC (stereo partly drawn) | 43% | · | · | · | · | ·
CCC1CN(CCNC(=O)c2cc(C)nn2CC)Cc2cc(OC)ccc2O1 (stereo not drawn) | · | i | · | · | · | ·
O=C(OCC#CCSc1nnc(-c2cccc3ccccc23)o1)c1ccc(OC(F)F)cc1 | · | · | · | · | -5% | -2%
CCN(CC)c1nc(C#N)nc(N2CCOCC2)n1 | · | · | -2% | -17% | 23µM* | -3%
CCN(CC)CCNC(=O)c1ccc(NC(=O)c2cn(-c3ccc(F)cc3)nc2-c2cccc(OC)c2)cc1 | ? | 28µM* | ? | i | 2% | -26%
C=CCN(c1ccccc1)S(=O)(=O)c1cccc(C(=O)Nc2ccncc2)c1 | -24% | i | -23% | -18% | ? | -7%
